Screening data as filed in PubChem BioAssay.
Rows were chosen to be rich in hits. Some 1.6% of all compounds tested hit in one or more screens of this group.
CR mimetic SO: reduction of superoxide in aged yeast, primary screen, HTS; S. cerevisiae aged cells, superoxide DHE fluorescence; stronger effect = lower value; superoxide response (% of plate mean), % at 10 µM; 330,000 tested, 0.18% active; AID 2690, 2010;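 active = superoxide response under a set limit, about three screen SD below normal, cut at about 65% in these data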;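 note: yeast aged for seven days with compound at 30 °C before DHE staining; 100% = average MFI of all compound-treated wells on the plate with controls excluded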
GRK2 inh: compounds blocking aptamer binding on GRK2 – biochemical, human GRK2, bead flow cytometry, HTS, primary screen. inhibition of aptamer binding, % at 10 µM. 330,000 tested, 0.59% active. FAM-aptamer displacement from GRK2. AID 488847, 2010. Beta-adrenergic receptor kinase 1 (Homo sapiens), P25098;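 active = inhibition of aptamer binding above 40%, roughly 3 SD of noise, on plates passing a quality check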;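 note: median bead fluorescence of bound FAM aptamer so fluorescent compounds give negative values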
Efflux pump mplx: inhibitors of Candida efflux pumps in yeast, primary screen, S. cerevisiae, Nile Red, multiplex. 330,000 tested, 0.44% active. inhibition, % at 10 µM. S. cerevisiae Candida pump triplex. AID 485275, 2010;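 active = plate passing quality check with inhibition over a set limit, or well fluorescence over plate mean plus 4 SD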;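 note: Nile Red retained in pooled yeast measured as flow cytometry median fluorescence; 0% = buffer negative control and 100% = Enniatin B positive control; higher means more Nile Red kept so more efflux inhibition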
ATG4B inhibitor: ATG4B protease inhibitors, primary screen, biochemical, fluorescence, uHTS; inhibition, % at 8.33 µM; Cysteine protease ATG4B (Homo sapiens), Q9Y4P1; ATG4B cleavage of LC3-PLA2, NBD-HPC fluorescence, 1 h; 340,000 tested, 0.51% active; in the data active = inhibition above about 40%
Target sequence (Q9Y4P1 whole entry, looked up): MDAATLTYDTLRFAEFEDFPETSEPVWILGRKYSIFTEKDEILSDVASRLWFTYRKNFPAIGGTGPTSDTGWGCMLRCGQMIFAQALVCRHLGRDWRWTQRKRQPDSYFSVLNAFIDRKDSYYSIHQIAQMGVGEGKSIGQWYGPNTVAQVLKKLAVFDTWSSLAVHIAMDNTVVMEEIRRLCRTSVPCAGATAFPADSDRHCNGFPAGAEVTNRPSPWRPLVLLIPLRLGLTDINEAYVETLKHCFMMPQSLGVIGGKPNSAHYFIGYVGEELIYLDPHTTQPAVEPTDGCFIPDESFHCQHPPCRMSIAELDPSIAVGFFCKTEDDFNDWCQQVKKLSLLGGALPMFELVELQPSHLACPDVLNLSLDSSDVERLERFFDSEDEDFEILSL
Starred values were filed as active, the others as inactive; . = no result shown.

SMILES	CR mimetic SO	GRK2 inh	Efflux pump mplx	ATG4B inhibitor
O=C(c1ccc(Br)c(S(=O)(=O)N2CCOCC2)c1)N1CCN(C/C=C/c2ccccc2)CC1	.	.	.	-4.7
O=C1CCC(=O)N1OCCCCOc1ccccc1	103.5	42.0*	0.0	2.4
CCOC(=O)C1=C(COC(=O)c2cccc(NC(C)=O)c2)NC(=O)NC1C (configuration not stated)	79.9	1.0	0.1	-3.1
C#CCOCCOCCOCCNc1nc(N2CCN(C(=O)CCCCCCCCCCNC(=O)[C@H](CO)n3cc(CCCSC)nn3)CC2)nc(N2CCN(C(=O)CCCCCCCCCCNC(=O)[C@H](CCCN=C(N)N)n3cc(C[C@@H](C)CC)nn3)CC2)n1	94.9	0.0	0.3	72.2*
COc1cc(-c2nnc(SCC(=O)OC3CCCCC3)o2)cc(OC)c1OC	112.5	10.0	0.0	-5.0
Cc1[nH]n(C)c(=O)c1C(=O)c1c(-c2ccccc2Cl)noc1C	65.5*	0.0	0.0	2.4
Fc1ccc(CNC(=S)NC2CCCCCC2)cc1	99.3	0.0	-0.1	44.5*
O=C(O)/C=C/C(=O)N1Cc2cc3ccccc3nc2C1	86.8	0.0	-0.2	-7.0
O=C(c1sc2ccccc2c1Cl)N1CCN(c2ccc(F)cc2)CC1	95.1	2.0	0.0	-0.1
C/C(=N\NC(=O)Nc1ccccc1)c1ccc2ccccc2c1	86.2	100.0*	-0.6	-10.1
COc1ccccc1CNC(=O)c1cc(C)nn1-c1ccccc1	43.6*	2.0	0.1	-5.5
CC(C)N1CCC2(CC1)C(C#N)=C(N)NC(S)=C2C#N	92.5	58.0*	0.0	.
Cc1cccc(NC(=S)Nc2cccc(C)n2)n1	82.4	0.0	-0.1	0.6
CC12CCC(c3nnc(SCc4ccc(Cl)cc4)nc31)C2(C)C (configuration not stated)	105.4	4.0	0.1	-6.4
O=C(COc1ccccc1Cl)Nc1ccc(N2CCCC2)cc1	104.0	54.0*	-0.1	1.5
O=C(Nc1ccc(Cl)cc1)Nc1ccc(Br)cn1	106.7	1.0	0.1	1.1
CCC(C)(C)NC(=O)CCCSc1nc2ccccc2[nH]1	94.3	1.0	-0.1	-2.0
CC1CCN(C(=O)COC(=O)/C=C/c2ccco2)CC1	98.8	51.0*	0.3	2.9
COc1ccccc1/C=C/C(=O)Nc1cccc(C(C)=O)c1	131.3	34.0	0.2	-16.2
O=C(CSc1nc2ccccc2c(=O)n1-c1ccc(F)cc1)Nc1cc(S(=O)(=O)N2CCOCC2)ccc1Cl	90.1	53.0*	0.5	-3.5
CC[n+]1c(/C=C/c2ccc(OC(C)=O)c(OC)c2)ccc2ccccc21	104.3	0.0	0.0	3.7
Cc1[nH]c2ccccc2c1N=Nc1ccc(F)cc1	93.9	14.0	-0.1	4.1
C/C(CC(=O)Nc1ccc(F)cc1)=N\NC(=O)Cc1csc(N)n1	64.4*	1.0	0.4	13.1
O=C(OCc1ccccc1)/C(=C/c1ccccc1Cl)NC(=O)c1ccco1	104.1	0.0	-0.1	4.2
O=[N+]([O-])c1ccc(/C=C/c2ccncc2)cc1	61.5*	0.0	0.3	-7.9
SMILES	CR mimetic SO	GRK2 inh	Efflux pump mplx	ATG4B inhibitor
COc1cccc2nc3cc(C)c(C)cc3nc12	62.7*	5.0	0.0	-7.9
Cc1c(NC(=O)c2ccc(N3CCCC3)c([N+](=O)[O-])c2)cccc1-c1nc2ccccc2s1	86.8	1.0	-0.1	-20.2
COCCCNC(=O)/C(C#N)=C/c1ccc(OCC(=O)O)c(OC)c1	96.0	44.0*	-0.1	-2.5
NC(=S)N/N=C/c1ccc(C23CC4CC(CC(C4)C2)C3)cc1	121.2	2.0	0.6*	6.2
O=C(c1cc(-c2cccc(Cl)c2)nc2ccccc12)N1CCN(c2ccccn2)CC1	115.1	0.0	0.0	-3.6
N/C(=N\NS(=O)(=O)c1ccc(Cl)cc1)c1ccccn1	101.0	41.0*	0.0	-1.0
CN(C)CCCN(C(=O)c1ccc([N+](=O)[O-])s1)c1nc2cc3c(cc2s1)OCCO3	73.0	71.0*	-0.1	-16.5
CCCCCN(C(=O)CCC(=O)OCc1ccccc1C(F)(F)F)c1c(N)n(CCCC)c(=O)[nH]c1=O	112.5	47.0*	0.3	-7.4
CC(C)CC(C(=O)Nc1ccccc1)N1C(=O)C2C3C=CC(C3)C2C1=O (configuration not stated)	89.5	1.0	-0.1	-1.4
COc1ccc2c(n1)Sc1nc3ccccc3nc1N2	58.9*	4.0	0.0	.
Cc1c2ccccc2cc[n+]1CCCS(=O)(=O)[O-]	79.3	0.0	-0.1	-3.4
O=C(/C=C/c1ccc(F)cc1)NC(=S)NNC(=O)c1cnccn1	68.6	1.0	-0.1	-0.7
CCn1cc(C(=O)Nc2ccc(OC)c(S(=O)(=O)N3CCCCC3)c2)c(=O)c2ccc(C)nc21	99.4	0.0	0.2	0.6
O=C(CNS(=O)(=O)c1ccc2ccccc2c1)OCc1csc(-c2ccccc2)n1	93.6	100.0*	0.1	-4.7
Brc1cc2c(cc1-c1nc3ccccc3s1)OCO2	115.2	3.0	0.0	6.6
Cc1cccc(C)c1NC(=O)NN1C(C)CCCC1C (configuration not stated)	72.8	2.0	-0.2	-1.2
CCCc1nn2c(=O)cc(CSCC(=O)Nc3ccc(OC)cc3)nc2s1	109.6	6.0	-0.7	-1.8
CCOc1ccc(S(=O)(=O)N2CCOCC2)cc1NC(=O)CCOc1ccc(C(C)(C)C)cc1	.	.	.	-14.6
Cn1ncc2c(NCc3cccc(C(F)(F)F)c3)c(C(=O)O)cnc21	99.0	55.0*	0.0	.
CCN(Cc1ccccc1)C(=O)CSc1nc(C)cc(=O)[nH]1	92.4	0.0	-0.1	-8.8
COc1ccc(NC(=S)N2CCCC2)c(OC)c1	96.3	4.0	0.0	-0.4
COc1ccc(NC(=O)CS(=O)(=O)Cc2ccccc2)c([N+](=O)[O-])c1	91.9	0.0	0.2	-2.9
Cc1ccc(C)c(N2CCN(CCCc3ccccc3)CC2)c1	94.2	2.0	0.0	8.4
O=C(O)Cc1ccc(NC(=O)C2CC=CCC2C(=O)O)cc1 (configuration not stated)	103.1	44.0*	0.1	.
O=C(COC(=O)Cc1ccc(Cl)cc1)Nc1ccc(OC(F)F)cc1	113.1	44.0*	0.0	-5.9
CC[C@]12c3[nH]c4ccc(OC)cc4c3CCN1C(=O)C(CC(=O)NCC13CC4CC(CC(C4)C1)C3)C[C@@H]2C(=O)N1CCN(C(=O)c2ccco2)CC1 (some centres not stated)	94.7	43.0*	0.4	-16.6
COc1ccc(/C=C/C(=O)Nc2cccc(C(C)=O)c2)cc1	89.5	88.0*	-0.5	-19.5
CCC1(C)N=C(N)Nc2nc3cc(C)c(C)cc3n21 (configuration not stated)	63.8*	0.0	-0.1	-2.5
Cc1ccc(C(=O)Nc2nnc(CC(=O)N/N=C/c3ccc(O)c(O)c3)s2)cc1	105.8	62.0*	0.4	-3.0
